Compounds without any hit were thinned out: in the full panel of roughly 83,000, 20% have a hit.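 For each line, cells grew in 96-well plates with the test compound present at a single concentration for 48 hours.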 Unmarked numbers belong to inactive results. Calls of active or inactive are those of the source. The calls were made as follows: active = growth percent below 10; inactive = the rest.
Key:
Experiment in all cases: NCI-60 one-dose screen, 48 h (100 = growth as untreated, 0 = no growth, -100 = all killed)
Settings in all cases: 10 µM unless noted
NCI-H23 lung = test system: NCI-H23 lung
NCI-H226 lung = test system: NCI-H226 lung
NCI-H322M lung = test system: NCI-H322M lung
HOP-62 NSCLC = test system: HOP-62 NSCLC
NCI-H460 lung = test system: NCI-H460 lung
HOP-92 NSCLC = test system: HOP-92 NSCLC
A549/ATCC NSCLC = test system: A549/ATCC NSCLC
786-0 renal = test system: 786-0 renal
COLO 205 colon = test system: COLO 205 colon
DU-145 prostate = test system: DU-145 prostate
K-562 leukemia = test system: K-562 leukemia
MALME-3M melanoma = test system: MALME-3M melanoma
MDA-MB-231 breast = test system: MDA-MB-231 breast
RXF 393 renal = test system: RXF 393 renal
SF-268 CNS = test system: SF-268 CNS
SF-295 CNS = test system: SF-295 CNS
SF-539 CNS = test system: SF-539 CNS
UACC-257 melanoma = test system: UACC-257 melanoma
M14 melanoma = test system: M14 melanoma
NCI-H522 lung = test system: NCI-H522 lung

SMILES | growth (NCI-H23 lung) | growth (NCI-H226 lung) | growth (NCI-H322M lung) | growth (HOP-62 NSCLC) | growth (NCI-H460 lung) | growth (HOP-92 NSCLC) | growth (A549/ATCC NSCLC) | growth (786-0 renal) | growth (COLO 205 colon) | growth (DU-145 prostate) | growth (K-562 leukemia) | growth (MALME-3M melanoma) | growth (MDA-MB-231 breast) | growth (RXF 393 renal) | growth (SF-268 CNS) | growth (SF-295 CNS) | growth (SF-539 CNS) | growth (UACC-257 melanoma) | growth (M14 melanoma) | growth (NCI-H522 lung)
C=C1C(=O)O[C@H]2[C@H]1CC/C(COC(=O)CCCCCC(=O)OC/C1=C/CC[C@@]3(C)O[C@H]3[C@H]3OC(=O)C(=C)[C@@H]3CC1)=C\CC[C@@]1(C)O[C@@H]21 | 9.16% (active) | 52% | 86.3% | 85.6% | 76.4% | -1.51% (active) | 80.6% | 7.09% (active) | -38.4% (active) | 22.4% | 6.4% (active) | -11.1% (active) | -28.2% (active) | -77.3% (active) | 43.6% | 84.7% | 3.99% (active) | 48.2% | -0.138% (active) | 
C1=C2CNCC3=Cc4ccc5ccccc5c4OC23Oc2c1ccc1ccccc21 | 52.8% | 67.7% | 98% | 43.6% | 33.5% | 37.2% |  |  | 50.8% | 65.3% | 18.8% | 60.6% | 51.3% | -3.36% (active) | 42.7% | 11.6% | 50.5% | 60.9% | 2.63% (active) | 0.285% (active)
CC(C)CN(C(=O)c1ccc(Cl)cc1)c1c(N)n(CC(C)C)c(=O)[nH]c1=O | 95.8% | 98.7% | 103% | 90.6% | 88.4% | 80.6% | 98.8% | 91.4% | 122% | 112% | 103% | 102% | 96.1% |  | 92.3% | 84.7% | 43.7% | 103% | 109% | 
Cc1ccc2[nH]c(=O)cc(-n3nncc3COc3ccc(C=O)cc3)c2c1 | 103% | 90.3% | 103% | 101% | 106% | 95.6% | 103% | 102% | 128% | 105% |  | 100% | 101% |  | 102% | 104% | 99.4% | 116% | 103% | 
COc1cc2oc(-c3cccc(C(=O)Nc4ccc(Cl)cc4)c3)cc(=O)c2c(OC)c1OC | 44.3% | 36.5% | 37% | 12.8% | 20.1% | -2.18% (active) |  | 12% | 18% | 42.4% | 16% | 14.2% | -3.1% (active) | -29% (active) | 48.3% | -41.6% (active) | 35.2% | -7.18% (active) | -18% (active) | 
Cc1cccc(C)c1-c1cc(Cc2ccc(Cl)cc2)c(=O)[nH]n1 | 84.9% | 97.3% | 111% | 99.4% | 109% | 78.6% |  | 104% | 108% | 105% | 89.5% | 111% | 94.3% |  | 93.6% | 104% | 111% | 42.3% | 114% | 
O=C1Nc2c(ccc(Cl)c2Cl)/C1=C/c1ccc(O)cc1 | 86.7% | 90.1% | 107% | 86.1% | 94.1% | 65.7% | 35.7% | 92.3% | 98.6% | 119% | 91.9% | 108% | 88.7% |  | 89.1% | 87.6% | 98.3% | 102% | 100% | 
COc1ccc(C2=C(c3ccccc3)c3ccc(OC(C)=O)cc3OC2(C)C)cc1 | 79.8% | 86.3% | 102% | 107% | 84.8% | 81.1% |  | 101% | 108% | 105% |  | 107% | 68.2% | 95.8% | 102% | 72.3% | 102% | 145% | 110% | 88.8%
O=C(N/N=C/c1ccc(F)cc1)c1ccccc1Nc1cccc(C(F)(F)F)c1 | 104% | 95.8% | 111% | 109% | 101% | 76.4% | 53.3% | 95.5% | 120% | 96.8% | 83.9% | 111% | 117% |  | 82.6% | 121% | 109% | 105% | 95% | 
OC1(c2ccc(Cl)c(C(F)(F)F)c2)CCN(CCCC(c2ccc(F)cc2)c2ccc(F)cc2)CC1 | -74.9% (active) | 28.9% | -75.5% (active) | -94.6% (active) | -95% (active) | -87.5% (active) | -70.7% (active) | -97.6% (active) | -92.6% (active) | -97% (active) | -20.2% (active) | -75.3% (active) | -87.6% (active) |  | -90% (active) | -85.3% (active) | -74.6% (active) | -85.6% (active) | -84.8% (active) | 
CCOC(=O)C1CC(=O)c2cc(OC)c(OC)cc2C1 (stereo not drawn) | 101% | 92.6% | 123% | 96% | 110% | 84% | 100% | 96.2% | 127% | 111% | 88% | 132% | 110% |  | 102% | 98.1% | 100% | 87.7% | 87.8% | 
Clc1cc(Cl)cc(N2N=C(c3cccc(Nc4ccncc4)c3)CC2c2ccc(Br)cc2)c1 (stereo not drawn) | 64.4% | 85.7% | 73.1% | 33.7% | -81.8% (active) | 65.8% | 19.1% | 105% | -40.5% (active) | 35.2% | 1.66% (active) | 23.7% | 57.1% |  | 77.1% | 36.9% | 76.6% | 79.4% | 108% | 
CC(=O)c1c(C)[nH]c(-c2nc3ccc(N4CCN(C)CC4)cc3[nH]2)c1-c1ccccc1 | 53% | 55.2% | 41.6% | 33.3% | 52.3% | 29.8% | 38.1% | 85.9% | 16.1% | 59.7% | 24.7% | 23.7% | 32% |  | 53.6% | 38.1% | 24.9% | 48.4% | 94.7% | 
CC(O)/C=C/C=C/C(O)CC/C=C/C(=O)NCC(C)(C)O (stereo not drawn) | 95.3% | 108% | 106% | 110% | 101% | 96.1% | 96.1% | 109% | 118% | 106% | 72.8% | 112% | 111% | 121% | 108% | 107% | 109% | 91.5% | 101% | 
C#Cc1cccc(NC(=O)Nc2cccc(N=C=S)c2)c1 | 99.3% [8.25 µM] | 101% [8.25 µM] | 95.1% [8.25 µM] | 115% [8.25 µM] | 112% [8.25 µM] | 106% [8.25 µM] | 90.8% [8.25 µM] | 95.4% [8.25 µM] | 130% [8.25 µM] | 107% [8.25 µM] | 107% [8.25 µM] | 90.6% [8.25 µM] | 94.5% [8.25 µM] |  | 95.4% [8.25 µM] | 101% [8.25 µM] | 102% [8.25 µM] | 102% [8.25 µM] | 98.5% [8.25 µM] | 
CN1CCN(Cc2ccc(NC(=O)c3cncc(C#Cc4cnccc4C(F)(F)F)c3)cc2C(F)(F)F)CC1 | 67.9% | 47.8% | 107% | 80.5% | 71.6% | 55.6% |  | 89.7% | 44.4% | 105% | 8.53% (active) | 15.3% | 55.6% |  | 92.1% | 88.6% | 28.8% | 80.4% | 35.2% | 79.4%
